# Among all 340,000 compounds or so, about 3,300 (0.97%) were called active. What follows is part of a selection rich in actives, with near analogues and random picks from the rest. Values without a mark were called inactive.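 How the source made its calls: active means mean activation above about 17%, with every replicate also reaching it (limit read from the data, passing the limit was not always enough); inconclusive means only one of the two conditions met; inactive means the rest.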
# Molecular target: Protein FosB (Mus musculus) (UniProt P13346)
# Sequence (P13346 whole entry, looked up): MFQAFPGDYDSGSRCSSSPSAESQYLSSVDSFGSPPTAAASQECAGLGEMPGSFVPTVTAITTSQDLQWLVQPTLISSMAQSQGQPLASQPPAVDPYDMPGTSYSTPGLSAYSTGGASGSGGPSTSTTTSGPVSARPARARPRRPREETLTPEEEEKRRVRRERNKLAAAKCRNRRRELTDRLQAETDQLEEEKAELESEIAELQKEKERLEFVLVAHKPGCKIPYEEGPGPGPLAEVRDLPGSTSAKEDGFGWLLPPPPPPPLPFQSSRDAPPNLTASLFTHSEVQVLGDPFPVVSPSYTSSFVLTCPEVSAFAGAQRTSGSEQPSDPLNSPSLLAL
# Test: enhancers of mouse delta FosB DNA binding – biochemical, fluorescence polarization, TAMRA-CDK5 oligo, single point, primary screen (AID 493131);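 further: fluorescence polarization rise as delta FosB binds a TAMRA Cdk5 AP-1 oligo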
# Details: purified delta FosB, at 25 µM, stronger effect = higher value, percent of positive-control signal above neutral wells
row,SMILES,activation
1,O=C1/C(=C/c2coc3ccc(O)cc3c2=O)SC(=S)N1c1ccccc1,45.3% (active)
2,COc1ccc(C2NC(=O)c3ccccc3N2)cc1 (configuration not stated),-0.293%
3,CCOc1cc(CO)ccc1OCC(=O)N1CCCCC1,-0.227%
4,COC(=O)c1ccc(S(=O)(=O)N2CCc3ccccc3C2)cc1,-1.34%
5,O=C(Nc1ccc(N2CCN(C(=O)c3cccs3)CC2)cc1)c1cccnc1Cl,-0.363%
6,O=C(COc1ccccc1Cl)Nc1ccc(C(=O)c2ccc(C(=O)O)cc2)cc1,-0.74%
7,CC(NC(=O)COC(=O)CCC(=O)c1ccc(Cl)cc1)c1ccccc1 (configuration not stated),-9.29%
8,O=C(NNC(=O)c1ccc2ccccc2c1)c1ccc(Cl)cc1,4.76%
9,CCn1cc(C(=O)OCC(=O)Nc2cccc(C)c2)c(=O)c2ccc(C)nc21,-9.83%
10,CS(=O)(=O)c1ccc(-c2nnn(CC(=O)Nc3ccc4c(c3)OCCO4)n2)cc1,37.1% (active)
11,C#CCOCCOCCOCCNc1nc(N2CCN(C(=O)[C@H](Cc3ccc(O)cc3)n3cc(C(N)CC(C)C)nn3)CC2)nc(N2CCN(C(=O)[C@H](CCC(=O)O)n3cc(C(N)[C@H](C)CC)nn3)CC2)n1 (some centres not stated),2.04%
12,CCN1CCN(c2cc3nc(C)n(Cc4ccccc4)c(=O)c3cc2NC(=O)c2ccccc2F)CC1,27.5% (active)
13,Cc1nnnn1/C(=C\c1ccccc1)C(=O)OCC(=O)N1CC2(C)CC1CC(C)(C)C2 (configuration not stated),-16.8%
14,CCOC(=O)c1cc(=O)c2ccc(OCc3ccccc3)cc2o1,-2.05%
15,Cc1nn(CC(=O)Nc2ccc(F)cc2)c(=O)c2ccccc12,0.886%
16,CSc1ncccc1C(=O)Nc1ccc2c(c1)OCO2,-5.35%
17,CCn1nc(C)c(NC(=O)/C=C/c2ccc(OC)c(COc3ccc(Br)cc3)c2)c1C,13.3%
18,COc1ccc(C2CC(c3cccs3)Nc3nnnn32)cc1 (configuration not stated),-5.14%
19,Cn1nnc(NC(=S)NC(=O)c2ccccc2)n1,-9.58%
20,COc1ccc(C)cc1NC(=O)C(OC(=O)c1cccc(S(=O)(=O)N(C)c2ccccc2)c1)c1ccccc1 (configuration not stated),-8.39%
21,Nc1nc(NCCCN2CCOCC2)nc(Nc2ccccc2)c1[N+](=O)[O-],4.67%
22,O=[N+]([O-])c1cc2ccccc2nc1-c1ccccc1,-4.74%

row,SMILES,activation
1,Cc1cccc(CSc2nc3c(c(=O)n2C)SCC3)c1,-8.87%
2,CCN(CC)C(=O)C(=O)c1cn(CC(=O)NCc2ccc3c(c2)OCO3)c2ccccc12,-0.7%
3,Cc1ccc2nc(-c3ccccn3)cc(C(=O)Nc3ccc4c(c3)OCO4)c2c1,36.9% (active)
4,COc1ccc(Cn2c(=S)[nH]c3cc(C(=O)NCCCN4CCOCC4)ccc3c2=O)cc1,-7.8%
5,C=CCNC(=O)c1ccc2c3n(nc2c1)-c1ccc(C)cc1CO3,-4.63%
6,COc1ccc(OC)c(NC(=O)C2CCCN2S(=O)(=O)c2cccc3nsnc23)c1 (configuration not stated),-12.4%
7,Cc1cccc(C)c1NC(=S)N(Cc1cccnc1)Cc1ccccc1Cl,2.24%
8,COc1ccc(C(=O)Nc2cccc(S(C)(=O)=O)c2)cc1,-0.053%
9,COc1ccc(C2=Nc3cc(C)ccc3OC2)cc1,-10.5%
10,COc1cccc(N2CC(NS(=O)(=O)c3cccs3)CC2=O)c1 (configuration not stated),0.171%
11,O=C(NCCCN1CCOCC1)c1cc2c(s1)CCC2,-3.83%
12,C[C@@H](CN1CCC[C@H]1CN1C(N)=NC[C@@H]1Cc1ccccc1)N1C[C@@H](Cc2ccccc2)N(CCCC2CCCC2)C1=N,-7.85%
13,CC(NS(=O)(=O)c1ccc(Cl)cc1)C(=O)Nc1ccc2c(c1)OCCO2 (configuration not stated),1.9%
14,Cc1csc(CN(C)C(=O)CC2C(=O)NCCN2CC(C)(C)C)n1 (configuration not stated),-10.6%
15,CCN(CC)c1ccc(S(=O)(=O)N2CCOCC2)cc1NC(=O)CSc1cccc[n+]1[O-],4.76%
16,C[N+](C)(CCCCCC[N+](C)(C)CCCN1C(=O)c2cccc3cccc(c23)C1=O)CCCN1C(=O)c2cccc3cccc(c23)C1=O,85% (active)
17,COc1ccccc1C(=O)COC(=O)CNS(=O)(=O)c1ccc(NC(C)=O)cc1,-5.62%
18,CC(C)CN(C(=O)COC(=O)c1ccc(Cl)c(N)c1)c1c(N)n(Cc2ccccc2)c(=O)[nH]c1=O,0.351%
19,Nc1ccccc1/C=N\N=C/c1ccccc1N,1.65%
20,CCOC(=O)CCC(NC(=O)c1ccc(CNc2nc3cc(C(F)(F)F)ccc3nc2C(=O)OCC)cc1)C(=O)OCC (configuration not stated),-4.97%
21,COC(=O)c1ccc2ccccc2c1OC1OC(CO)C(O)C(O)C1NC(C)=O (configuration not stated),-0.206%
22,Cc1ccc2occ(/C=N/NC(=O)c3ccccc3C)c(=O)c2c1,-9.18%

row,SMILES,activation
1,Cc1ccc2c(c1)C1CN(C)CCC1N2S(=O)(=O)c1cccc(F)c1 (configuration not stated),1.55%
2,CCCCCCCCCCOC(=O)Cn1c(COc2ccc(C)cc2)[n+](C)c2ccccc21,38.3% (active)
3,O=C(Nc1ccc(Br)cc1)c1cc(S(=O)(=O)Nc2ccccn2)ccc1Cl,40.2% (active)
4,O=C(Nc1ccc2ccccc2c1)/C(=C/c1cccc(Br)c1)NC(=O)c1ccco1,23% (active)
5,O=C(Cc1nc2ccccc2[nH]c1=O)c1ccc(Cl)cc1,25% (active)
6,CCC(CO)Oc1cc(NC(=O)c2cccc(F)c2)c2ncn(C(C)C)c2c1 (configuration not stated),7.98%
7,COc1ccc(C(=O)Nc2ccnn2C2CCN(Cc3ccncc3)CC2)cc1,-4.76%
8,O=C(Cc1ccccc1)Nc1cccc(C(=O)N/N=C/c2ccco2)c1,-7.68%
9,O=C(Nc1ccc2cn[nH]c2c1)c1ccc(S(=O)(=O)N2CCOCC2)cc1,-7.23%
10,O=C(NC(=S)Nc1ccc(NC(=O)c2cccs2)cc1)c1ccc([N+](=O)[O-])cc1,-0.174%
11,CCOC(=O)N1CCN(C(=O)C2CCCN(c3ncnc4c3sc3cccc(F)c34)C2)CC1 (configuration not stated),-16.9%
12,COc1ccc(-c2cc(C(=O)n3cnc4ccccc43)c3ccccc3n2)cc1,-10%
13,Cc1ccc2c(c1)C1CN(C)CCC1N2C(=S)Nc1ccc(OC(F)F)cc1 (configuration not stated),-5.28%
14,C=CCn1c(=O)n(C)c2c(=O)n(C)c(=O)n(C)c21,-1.42%
15,COc1ccc(Br)cc1C(=O)Nc1cccc(C)c1C,6.11%
16,CCCOc1ccc(C(=O)CCC(=O)OC(C)C(=O)Nc2ccc(NC(C)=O)cc2)cc1 (configuration not stated),11.5%
17,O=C(NN=Cc1ccccc1O)NN=Cc1ccccc1O,8.66%
18,O=C(Nc1nc(-c2ccc(-c3ccccc3)cc2)cs1)c1cnccn1,21.9% (active)
19,CC(=O)Nc1ccc(Nc2c3ccccc3nc3ccccc23)cc1,107% (active)
20,COc1ccc(/C=N/NC(=O)c2ccncc2)cc1CN1CCCc2ccccc21,-19.4%
21,CNc1nc(SC)nc(N(C#N)CC(=O)OC)n1,0.989%
22,Cc1sc2ncnc(N3CCC(C(=O)Nc4nc5ccc(Cl)cc5s4)CC3)c2c1C,43.5% (active)

row,SMILES,activation
1,Cc1ccc(NC(=O)Nc2ccccc2)c(Br)c1,-6.25%
2,COc1ccc(S(=O)(=O)N2CCCC2CNC(=O)C(=O)NC2CC2)cc1 (configuration not stated),-3.99%
3,C=CCn1c(=NC(=O)c2ccc(S(=O)(=O)N3CCCC3)cc2)sc2cc(NC(C)=O)ccc21,50.4% (active)
4,O=C(O)c1ccc(S(=O)(=O)c2ccccc2)s1,0.96%
5,CCCCn1c(N)c(N(CCC(C)C)C(=O)c2ccc([N+](=O)[O-])o2)c(=O)[nH]c1=O,-0.599%
6,N#Cc1c(N)nc2c3c(sc(=N)c2c1N)NC(=O)CC3c1ccccc1Cl (configuration not stated),57.2% (active)
7,COc1ccc(NC(=O)CN(C)C(=O)c2ccc(NC3CC3)c([N+](=O)[O-])c2)cc1,4.11%
8,C=CCC(NCc1ccco1)c1ccc(OC)cc1 (configuration not stated),-0.535%
9,O=C(Cc1ccc(Cl)cc1)c1ccccc1,-2.82%
10,COc1ccc(S(=O)(=O)N2CCCCC2)cc1NC(=O)c1cc([N+](=O)[O-])ccc1N1CCOCC1,5.22%
11,OCCNc1nc(Nc2ccc(Cl)c(Cl)c2)nc2ccccc12,47% (active)
12,Cc1ccc(C)c(S(=O)(=O)N(C)c2ccc(OC(=O)C3CCN(C(=O)c4ccc(F)cc4)CC3)cc2)c1,-7.71%
13,CC(Oc1cccc(NC(=O)c2cccs2)c1)C(=O)c1ccccc1 (configuration not stated),-3.07%
14,COc1ccc2nc(C)cc(Nc3cccc(C(=O)O)c3)c2c1,-0.297%
15,CCCOc1ccc(Cn2c(O)cc(=O)[nH]c2=O)cc1,3.75%
16,Nc1cc(=O)n(Cc2ccccc2)c(=O)n1Cc1ccccc1,-1.18%
17,CCOc1ccc(OCC(=O)Nc2c3c(nn2C(C)(C)C)CS(=O)(=O)C3)cc1,-1.81%
18,Cc1ccc(NC(=O)COc2ccc(/C=N\NC(=O)c3cccnc3)cc2)cc1C,82.7% (active)
19,CC(=O)Nc1ccc(S(=O)(=O)N2CCN(CCCOc3cc(C)ccc3C)CC2)cc1,0.131%
20,O=C(NCc1ccco1)c1cc2sccc2n1Cc1ccc(F)cc1,-6.3%
21,C#CCOCCOCCOCCNc1nc(N2CCN(C(=O)C([C@@H](C)O)n3cc([C@@H](N)CCCCN)nn3)CC2)nc(N2CCN(C(=O)[C@H](CCCCN)n3cc(CN)nn3)CC2)n1 (some centres not stated),31.3% (active)
